Experimental findings from PubChem BioAssay (Tox21) are described below.

Results filed as inconclusive are left out. Active and inactive are the calls of the source. Unless noted, the call rests on the fitted dose curve.

The nature of assay [1]: Nuclear factor erythroid 2-related factor 2/antioxidant responsive element (Nrf2/ARE) small molecule agonists: qHTS cell viability counter screen in human keratinocytes (AID 1919968; active means well fitted cell-killing curve with a large enough effect in the repeat runs; further: nearly all actives have a fitted effect of over 55% in size). The gist of the method: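 HaCaT ARE reporter line, 1,500 cells/well; 5 h settle, 37 C/5% CO2; cpd in DMSO pinned; 23 h exposure; CellTiter-Fluor, 1 h; fluorescence.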
Background: In qHTS, concentration-response curves come from the screen itself.

A short description of assay [2]: Nuclear factor erythroid 2-related factor 2/antioxidant responsive element (Nrf2/ARE) small molecule agonists: luciferase reporter gene qHTS assay in human keratinocytes (AID 1919969). Further: nearly all actives have a fitted effect of over 35% in size. Further: potency means the concentration at half of the fitted maximal effect.
Assay [3] deals with Gonadotropin-releasing hormone receptor (Homo sapiens) (UniProt P30968). The assay is described as follows: Human gonadotropin-releasing hormone receptor (GnRHR) small molecule agonists, calcium flux assay in GnRHR-HEK293 cells (AID 1920063). Further: nearly all actives have a fitted effect of over 35% in size. In outline:
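GnRHR-HEK293, 1500 cells/well, 18 h 37 C/5% CO2; Ca dye 1 h 37 C; cpd pinned (DMSO), agonist mode; kinetic FL 480/540, 3 min, 1 s reads; 15 conc, n=3.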
(Calcium flux is commonly read through the fluorescence of an indicator in the cells.)

The nature of assay [4]: G protein-coupled receptor (GPCR) small molecule agonists, calcium flux assay: HEK293 wild type cell line counter screen (AID 1920065). In outline: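 Kinetic fluorescence at Ex/Em 480/540, recorded every second over 3 min, served as the read-out after compound addition. Each compound was tested at 15 concentrations in triplicate on cells pre-loaded with calcium dye for 1 h.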

A short description of assay [5]: p53 small molecule agonists, cell-based qHTS assay with human liver microsomes (AID 1963577).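 Further: p53 response element beta-lactamase reporter cells with liver microsomes plus NADPH.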 In outline: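 Reporter activation was measured by LiveBLAzer fluorescence intensity in p53RE-bla cells, which had been exposed to compounds for 16 h at 37 C alongside 0.5 mg/mL human liver microsomes and 0.5 mg/mL NADPH (final concentrations).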
A short description of assay [6]: p53 small molecule agonists, cell-based qHTS assay with rat liver microsomes (AID 1963578). In outline: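 Compound in DMSO added to p53RE-bla cells 5 h post-plating; rat microsomes/NADPH 0.5 mg/mL final; 16 h, 37 C; LiveBLAzer 2 h RT.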
Assay [7] in a line: p53 small molecule agonists, cell-based qHTS assay with human liver microsomes: qHTS cell viability counter screen (AID 1963579). Further: nearly all actives have a fitted effect of over 45% in size. The gist of the method:
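HLM-supplemented (0.5 mg/mL final) and NADPH-supplemented (0.5 mg/mL final) p53RE-bla cultures, 4,000 cells per well, were dosed with compounds in DMSO for 16 h at 37 C; luminescent ATP detection (CellTiter-Glo, 30 min, room temperature) quantified surviving cells.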

The nature of assay [8]: p53 small molecule agonists, cell-based qHTS assay with rat liver microsomes: qHTS cell viability counter screen (AID 1963580). Further: nearly all actives have a fitted effect of over 45% in size. In outline: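 p53RE-bla HCT-116 cells were exposed 16 h at 37 C to compounds with rat liver microsomes (0.5 mg/mL) and NADPH (0.5 mg/mL). Viability was measured in the same wells as ATP content by CellTiter-Glo luminescence.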
A short description of assay [9]: p53 small molecule agonists, cell-based qHTS assay: qHTS cell viability counter screen (AID 1963581). Further: nearly all actives have a fitted effect of over 45% in size. The gist of the method:
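HCT-116 p53RE-bla cells, 4,000/well, plated 5 h before compound pin transfer; 16 h at 37 C; bla substrate 2 h RT; then CellTiter-Glo, 30 min RT, luminescence.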

Assay [10] is described as follows: p53 small molecule agonists, cell-based qHTS assay (AID 1963582; active means well fitted activation curve with a large enough effect in the signal ratio in the repeat runs, not every such curve was filed as active; the % refers to the signal ratio). In outline: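 Reporter line: p53RE-bla. Pre-incubation 5 h, 37 C, 5% CO2; compound (DMSO, pin tool) 16 h, 37 C; B/G FRET substrate 2 h RT; fluorescence intensity read.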
In assay [11] the target is 5-hydroxytryptamine receptor 2A (Homo sapiens) (UniProt P28223). Put plainly: 5-hydroxytryptamine receptor 2A (HTR2A) small molecule antagonists, cell-based qHTS assay (AID 1963586). Further: nearly all actives have a fitted effect of over 45% in size. In outline: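 Antagonist-mode intracellular calcium assay: DOI (4 nM) added after 5 min compound pre-incubation at room temperature to dye-loaded HTR2A-CHO cells. Fluorescence followed for 3 min, sampled every second.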
5-hydroxytryptamine receptor 2A (Homo sapiens), sequence (P28223 whole entry, looked up): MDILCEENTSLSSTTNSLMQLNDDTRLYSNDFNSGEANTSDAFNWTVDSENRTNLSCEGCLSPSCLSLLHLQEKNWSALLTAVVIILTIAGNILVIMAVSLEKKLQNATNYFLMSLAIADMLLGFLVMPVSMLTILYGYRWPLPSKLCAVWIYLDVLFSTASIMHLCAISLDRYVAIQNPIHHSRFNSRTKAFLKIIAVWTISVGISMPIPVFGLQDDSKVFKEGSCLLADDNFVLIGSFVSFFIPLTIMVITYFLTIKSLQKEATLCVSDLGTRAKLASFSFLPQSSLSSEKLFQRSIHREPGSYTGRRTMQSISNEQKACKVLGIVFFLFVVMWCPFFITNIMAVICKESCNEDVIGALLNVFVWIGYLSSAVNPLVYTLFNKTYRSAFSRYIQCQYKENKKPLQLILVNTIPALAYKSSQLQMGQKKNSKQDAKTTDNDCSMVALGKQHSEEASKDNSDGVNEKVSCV

For assay [12] the target is unchanged. Put plainly: 5-hydroxytryptamine receptor 2A (HTR2A) small molecule agonists, cell-based qHTS assay (AID 1963587). Further: nearly all actives have a fitted effect of over 30% in size. In outline: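 CHO cells stably expressing human HTR2A, plated 18 h, loaded with calcium dye 1 h at 37 C. Agonist mode: compounds added and intracellular calcium fluorescence recorded kinetically for 2 min at 1 sec intervals.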
In assay [13] the target is Muscarinic acetylcholine receptor M1 (Homo sapiens) (UniProt P11229). Put plainly: Cholinergic receptor muscarinic 1 (CHRM1) small molecule antagonists, cell-based qHTS assay (AID 1963588). Further: nearly all actives have a fitted effect of over 40% in size. In outline:
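CHRM1-CHO calcium-flux assay, antagonist mode. Cells were seeded 18 h, dye-loaded 1 h at 37 C and given compound for 5 min at RT, then acetylcholine was added at 50nM. FDSS fluorescence was read 3 min; 15 concentrations, three runs.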

The target is the same in assay [14]. The assay is described as follows: Cholinergic receptor muscarinic 1 (CHRM1) small molecule agonists, cell-based qHTS assay (AID 1963589). Further: nearly all actives have a fitted effect of over 35% in size. In outline:
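Human M1 in stable CHO line; 18 h plating, 1 h dye load 37 C; cpd added (agonist mode); Ca2+ fluorescence kinetic read, 1 s intervals; 15 conc, 3 runs.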

Assay [15] is described as follows: cAMP Responsive Elements (CRE) small molecule agonists, cell-based qHTS assay (AID 1963590). In outline: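 HEK 293T CRE-bla, 2,000 cells/well, 18 h preincubation 37 C/5% CO2; cpds (DMSO) pinned, 3 h; LiveBLAzer B/G FRET substrate, 2 h RT.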
Assay [16] is described as follows: cAMP Responsive Elements (CRE) small molecule antagonists, cell-based qHTS assay (AID 1963591; active means well fitted inhibition curve with a large enough effect in the signal ratio in the repeat runs, not every such curve was filed as active; the % refers to the signal ratio). In outline: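 Beta-lactamase reporter read by FRET substrate (LiveBLAzer B/G) after 2 h at room temperature. CRE-bla HEK293T cells had received compound plus 0.25 uM (final) NKH477 for 3 h at 37 °C.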
Assay [17] concerns the target Beta-2 adrenergic receptor (Homo sapiens) (UniProt P07550). The assay is described as follows: Adrenergic beta2 receptor (ADRB2) small molecule antagonists, cell-based qHTS assay (AID 1963592). Further: series mostly up to about 92 µM; nearly all actives have a fitted effect of over 50% in size. The gist of the method:
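Cells (CHO, stable ADRB2 overexpression) incubated 18-20hr at 37C; compounds added from DMSO; agonist mix (1nM isoproterenol, 100uM IBMX, 25uM Ro-20-1724) added; 0.5hr RT; d2-cAMP and anti-cAMP-cryptate added; 1hr RT; 665/615 nm read.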

The target is the same in assay [18]. Put plainly: Adrenergic beta2 receptor (ADRB2) small molecule agonists, cell-based qHTS assay (AID 1963593).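 Further: CHO cells stably overexpressing human ADRB2.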 The gist of the method:
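CHO cells stably over-expressing ADRB2 were plated overnight at 37C, then dosed with compounds plus a stimulation mix containing 100uM IBMX and 25uM Ro-20-1724 for 0.5hr at room temperature. cAMP was measured by HTRF competition, 1hr.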

Assay [19] deals with D(2) dopamine receptor (Homo sapiens) (UniProt P14416). Put plainly: Dopamine D2 receptor (DRD2) small molecule agonists, cell-based qHTS assay (AID 1963594). Further: nearly all actives have a fitted effect of over 35% in size. The gist of the method:
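HEK293 cells stably expressing human DRD2, pre-treated with PDE inhibitor Ro20-1724 (0.1 mM final) and compound 10 min at room temperature, then stimulated with NKH477 (200nM […]) for 30 min. cAMP read by HTRF (665/620 nm).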

For assay [20] the target is unchanged. Put plainly: Dopamine D2 receptor (DRD2) small molecule antagonists, cell-based qHTS assay (AID 1963595; active means well fitted inhibition curve with a large enough effect in the signal ratio in the repeat runs, with a control signal flat; the % refers to the signal ratio). The gist of the method: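 HEK293 cells stably expressing DRD2, preincubated with 0.1 mM Ro20-1724 and compounds 10 min, were stimulated with 200 nM NKH477 plus 12 nM quinpirole for 30 min at room temperature; cAMP measured by HTRF (665/620 nm).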

Muscarinic acetylcholine receptor M1 (Homo sapiens), sequence (P11229 whole entry, looked up): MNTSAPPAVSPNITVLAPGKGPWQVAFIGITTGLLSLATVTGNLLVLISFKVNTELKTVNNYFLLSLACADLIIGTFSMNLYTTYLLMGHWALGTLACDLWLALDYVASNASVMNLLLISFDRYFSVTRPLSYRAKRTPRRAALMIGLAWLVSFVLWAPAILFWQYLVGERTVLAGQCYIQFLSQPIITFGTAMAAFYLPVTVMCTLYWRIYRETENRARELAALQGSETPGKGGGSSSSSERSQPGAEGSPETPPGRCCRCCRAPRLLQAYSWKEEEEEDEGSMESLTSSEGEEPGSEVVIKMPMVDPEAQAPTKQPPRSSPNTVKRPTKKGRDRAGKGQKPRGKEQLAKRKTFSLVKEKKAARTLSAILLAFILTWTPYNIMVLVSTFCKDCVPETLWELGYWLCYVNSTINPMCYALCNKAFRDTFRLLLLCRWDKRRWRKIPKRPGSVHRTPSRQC
Beta-2 adrenergic receptor (Homo sapiens), sequence (P07550 whole entry, looked up): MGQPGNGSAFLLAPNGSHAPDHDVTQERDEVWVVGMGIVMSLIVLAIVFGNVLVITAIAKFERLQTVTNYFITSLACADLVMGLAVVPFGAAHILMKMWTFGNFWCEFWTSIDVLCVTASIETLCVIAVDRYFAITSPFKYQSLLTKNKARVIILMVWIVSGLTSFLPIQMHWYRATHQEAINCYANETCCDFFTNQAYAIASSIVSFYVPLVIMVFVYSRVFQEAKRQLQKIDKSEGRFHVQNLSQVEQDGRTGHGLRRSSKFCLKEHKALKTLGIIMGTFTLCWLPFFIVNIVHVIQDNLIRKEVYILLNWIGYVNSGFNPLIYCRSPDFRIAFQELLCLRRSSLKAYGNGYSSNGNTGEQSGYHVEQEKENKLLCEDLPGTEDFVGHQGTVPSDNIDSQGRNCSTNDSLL
Gonadotropin-releasing hormone receptor (Homo sapiens), sequence (P30968 whole entry, looked up): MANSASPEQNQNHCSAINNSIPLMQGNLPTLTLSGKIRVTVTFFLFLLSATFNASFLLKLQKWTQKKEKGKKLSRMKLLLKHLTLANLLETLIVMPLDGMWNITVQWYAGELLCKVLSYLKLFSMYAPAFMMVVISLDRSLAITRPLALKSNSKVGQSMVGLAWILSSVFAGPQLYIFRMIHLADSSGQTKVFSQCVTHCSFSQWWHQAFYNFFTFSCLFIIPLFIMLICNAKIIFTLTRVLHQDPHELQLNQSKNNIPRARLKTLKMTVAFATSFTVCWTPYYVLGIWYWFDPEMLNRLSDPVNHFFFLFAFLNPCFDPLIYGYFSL
D(2) dopamine receptor (Homo sapiens), sequence (P14416 whole entry, looked up): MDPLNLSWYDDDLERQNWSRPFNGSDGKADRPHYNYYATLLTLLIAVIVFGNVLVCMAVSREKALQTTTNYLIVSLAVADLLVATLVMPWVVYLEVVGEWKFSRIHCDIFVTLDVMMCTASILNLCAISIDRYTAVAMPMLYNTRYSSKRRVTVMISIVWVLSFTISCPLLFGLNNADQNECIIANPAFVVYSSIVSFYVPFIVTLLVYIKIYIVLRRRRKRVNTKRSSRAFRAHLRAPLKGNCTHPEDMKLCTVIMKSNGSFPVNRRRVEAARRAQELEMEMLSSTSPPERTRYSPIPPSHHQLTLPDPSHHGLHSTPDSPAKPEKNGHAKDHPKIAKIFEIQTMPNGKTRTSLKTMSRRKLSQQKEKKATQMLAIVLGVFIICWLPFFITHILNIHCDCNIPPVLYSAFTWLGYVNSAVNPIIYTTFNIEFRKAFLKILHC

On to `CC(=O)CC(C)(C)C1CCCCC1`, for which the Potency result in assay [1], in assay [2], in [3], in [4], in assay [5] and in assay [6] was “inactive” each time. Besides, the Potency entry in [7], in [8], in [9], in assay [10], in assay [11] and in assay [12] was “inactive” throughout. Moreover, the Potency result in assay [13], in assay [14], in assay [15], in [16], in [17] and in [18] was “inactive” each time. Moreover, the Potency result in assay [19] and in assay [20] was “inactive” throughout.
Consider `CCCCc1ncc(/C=C(\Cc2cccs2)C(=O)O)n1Cc1ccc(C(=O)O)cc1`, for which the Potency entry in [1], in assay [2], in [3], in assay [6], in assay [7] and in assay [8] was “inactive” throughout. Further, the Potency result in [9], in assay [10], in assay [12], in assay [14], in assay [15] and in assay [16] was “inactive” throughout. Further, the Potency entry in assay [17], in assay [18], in assay [19] and in [20] was “inactive” each time.
As for `CC[C@H](C)[C@H](N)C(=O)O`, the Potency entry in [1], in assay [2], in assay [3], in assay [5], in [8] and in assay [9] was “inactive” in each case. Moreover, the Potency entry in assay [10], in assay [11], in [12], in assay [13], in [14] and in assay [15] was “inactive” throughout. The Potency entry in assay [16], in assay [17] and in assay [19] was “inactive” each time.
With `CC(=O)c1ccc(O)c(C(N)=O)c1`, the Potency entry in assay [1], in [2], in assay [3], in [5], in assay [6] and in assay [7] was “inactive” throughout. Moreover, the Potency result in [10], in assay [11], in assay [13], in assay [14], in assay [15] and in [16] was “inactive” in each case. Besides, the Potency result in [17], in assay [18], in assay [19] and in assay [20] was “inactive” each time.
On to `Cc1cccc(N(C)C)c1`, for which the Potency result in assay [1], in assay [2], in [3], in [4], in assay [5] and in assay [6] was “inactive” throughout. Also, the Potency result in [7], in assay [8], in assay [9], in assay [10], in assay [11] and in assay [12] was “inactive” throughout. The Potency result in assay [13], in assay [14], in assay [15], in assay [16], in assay [17] and in assay [18] was “inactive” in each case. Further, the Potency entry in assay [19] was “inactive”.
`CCCCCCCCCCCCOCC1CO1` (stereo unspecified): the Potency entry in assay [1], in [3], in assay [7], in [8], in [9] and in assay [11] was “inactive” each time. The Potency entry in assay [12], in [13], in assay [14], in assay [15], in [16] and in assay [17] was “inactive” throughout. In addition, the Potency entry in [19] and in [20] was “inactive” each time. Further, the Potency in assay [2] is 46.3 µM (active).
Turning to `O=C1c2ccccc2CCc2ccccc21`, the Potency result in [1], in [2], in [3], in assay [7], in assay [8] and in assay [9] was “inactive” in each case. For the same molecule, the Potency entry in assay [11], in assay [13], in [14], in assay [15], in [16] and in assay [17] was “inactive” each time. For the same molecule, the Potency entry in assay [18], in assay [19] and in assay [20] was “inactive” throughout.
